In ChEMBL document CHEMBL2218924, “A broad activity screen in support of a chemogenomic map for kinase signalling research and drug discovery” (Biochem J, 2013):

What was measured:
[1] = target: T1, Serine/threonine-protein kinase TBK1 (Homo sapiens) (UniProt Q9UHD2); settings: at 10 µM
T1 sequence (whole entry): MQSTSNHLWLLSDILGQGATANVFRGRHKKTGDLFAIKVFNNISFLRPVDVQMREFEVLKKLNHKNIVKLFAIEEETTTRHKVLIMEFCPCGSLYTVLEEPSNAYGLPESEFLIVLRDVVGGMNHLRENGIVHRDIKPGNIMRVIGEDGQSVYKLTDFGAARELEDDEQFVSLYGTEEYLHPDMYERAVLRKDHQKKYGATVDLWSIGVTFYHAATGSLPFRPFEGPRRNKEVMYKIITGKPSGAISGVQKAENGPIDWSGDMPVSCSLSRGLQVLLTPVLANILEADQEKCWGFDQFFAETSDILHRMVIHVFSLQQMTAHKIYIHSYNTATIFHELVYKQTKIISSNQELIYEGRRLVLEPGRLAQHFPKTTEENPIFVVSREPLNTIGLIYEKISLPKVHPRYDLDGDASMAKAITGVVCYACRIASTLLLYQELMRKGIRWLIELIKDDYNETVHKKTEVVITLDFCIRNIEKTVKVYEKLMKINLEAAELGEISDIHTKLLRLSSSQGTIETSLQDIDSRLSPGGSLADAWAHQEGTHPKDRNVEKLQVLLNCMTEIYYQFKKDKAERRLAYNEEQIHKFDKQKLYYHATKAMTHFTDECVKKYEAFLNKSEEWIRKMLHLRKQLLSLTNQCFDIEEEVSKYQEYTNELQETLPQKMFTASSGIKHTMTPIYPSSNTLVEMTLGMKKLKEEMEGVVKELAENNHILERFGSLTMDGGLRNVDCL

[2] = target: T2, TGF-beta receptor type-1 (Homo sapiens) (UniProt P36897); settings: at 1 µM
T2 sequence (whole entry): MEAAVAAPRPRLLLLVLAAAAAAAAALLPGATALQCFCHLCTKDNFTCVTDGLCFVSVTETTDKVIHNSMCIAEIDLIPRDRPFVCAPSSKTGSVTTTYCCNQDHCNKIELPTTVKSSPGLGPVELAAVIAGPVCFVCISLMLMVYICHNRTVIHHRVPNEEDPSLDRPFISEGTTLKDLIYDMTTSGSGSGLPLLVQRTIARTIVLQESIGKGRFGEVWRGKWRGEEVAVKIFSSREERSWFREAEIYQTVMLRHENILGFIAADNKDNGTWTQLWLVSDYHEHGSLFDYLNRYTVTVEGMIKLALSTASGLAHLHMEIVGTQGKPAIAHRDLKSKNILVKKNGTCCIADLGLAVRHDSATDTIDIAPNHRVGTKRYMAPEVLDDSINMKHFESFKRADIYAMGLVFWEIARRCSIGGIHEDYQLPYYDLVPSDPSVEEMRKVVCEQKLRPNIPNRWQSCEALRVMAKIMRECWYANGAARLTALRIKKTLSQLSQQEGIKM

[3] = target: T2, TGF-beta receptor type-1 (Homo sapiens); settings: at 10 µM
[4] = target: T3, Inhibitor of nuclear factor kappa-B kinase subunit alpha (Homo sapiens) (UniProt O15111); settings: at 1 µM
T3 sequence (whole entry): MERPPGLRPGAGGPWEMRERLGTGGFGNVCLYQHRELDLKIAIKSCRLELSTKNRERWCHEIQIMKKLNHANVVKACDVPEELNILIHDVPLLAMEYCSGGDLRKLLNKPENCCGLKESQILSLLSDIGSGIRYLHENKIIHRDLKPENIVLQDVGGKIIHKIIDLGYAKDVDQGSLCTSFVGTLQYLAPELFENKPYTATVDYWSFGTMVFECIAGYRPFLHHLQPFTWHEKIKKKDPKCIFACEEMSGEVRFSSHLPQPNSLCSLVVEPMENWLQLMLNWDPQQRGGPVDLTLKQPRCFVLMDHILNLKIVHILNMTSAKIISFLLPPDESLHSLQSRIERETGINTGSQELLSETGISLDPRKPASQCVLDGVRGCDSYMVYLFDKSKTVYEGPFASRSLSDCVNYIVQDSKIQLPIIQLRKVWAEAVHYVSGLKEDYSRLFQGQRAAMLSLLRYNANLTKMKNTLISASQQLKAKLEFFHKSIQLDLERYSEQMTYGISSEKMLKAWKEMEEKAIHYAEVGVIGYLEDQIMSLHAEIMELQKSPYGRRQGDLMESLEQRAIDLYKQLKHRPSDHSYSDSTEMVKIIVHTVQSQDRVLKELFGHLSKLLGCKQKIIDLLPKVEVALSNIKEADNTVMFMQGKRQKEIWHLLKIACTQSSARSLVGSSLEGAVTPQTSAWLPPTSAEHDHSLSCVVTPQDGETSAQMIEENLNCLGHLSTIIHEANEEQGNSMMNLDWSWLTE

[5] = target: T3, Inhibitor of nuclear factor kappa-B kinase subunit alpha (Homo sapiens); settings: at 10 µM
[6] = target: T4, Inhibitor of nuclear factor kappa-B kinase subunit beta (Homo sapiens) (UniProt O14920); settings: at 1 µM
T4 sequence (whole entry): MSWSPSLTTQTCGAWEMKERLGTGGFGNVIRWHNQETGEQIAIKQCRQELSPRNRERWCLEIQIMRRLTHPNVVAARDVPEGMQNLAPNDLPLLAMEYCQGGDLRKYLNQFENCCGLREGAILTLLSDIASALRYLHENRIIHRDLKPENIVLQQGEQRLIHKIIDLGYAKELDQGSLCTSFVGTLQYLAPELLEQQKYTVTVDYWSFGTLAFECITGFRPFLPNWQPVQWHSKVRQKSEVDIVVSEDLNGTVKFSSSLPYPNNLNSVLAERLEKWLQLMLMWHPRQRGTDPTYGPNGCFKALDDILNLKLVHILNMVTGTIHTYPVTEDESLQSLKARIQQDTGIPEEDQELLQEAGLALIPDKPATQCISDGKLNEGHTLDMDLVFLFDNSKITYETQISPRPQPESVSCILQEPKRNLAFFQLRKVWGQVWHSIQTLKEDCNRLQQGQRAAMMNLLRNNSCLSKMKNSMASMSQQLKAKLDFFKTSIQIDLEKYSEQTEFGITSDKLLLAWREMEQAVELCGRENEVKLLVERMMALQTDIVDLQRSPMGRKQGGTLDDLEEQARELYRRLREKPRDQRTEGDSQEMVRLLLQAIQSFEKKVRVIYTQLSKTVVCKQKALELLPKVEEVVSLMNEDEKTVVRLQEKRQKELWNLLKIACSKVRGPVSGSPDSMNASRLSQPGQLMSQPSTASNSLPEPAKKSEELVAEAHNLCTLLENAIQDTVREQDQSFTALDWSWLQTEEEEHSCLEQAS

[7] = target: T4, Inhibitor of nuclear factor kappa-B kinase subunit beta (Homo sapiens); settings: at 10 µM

SMILES: N#CC(C#N)=C(N)/C(C#N)=C/c1ccc(O)cc1
- residual activity [1]: 72%
- residual activity [2]: 91%
- residual activity [3]: 91%
- residual activity [4]: 96%
- residual activity [5]: 92%
- residual activity [6]: 99%
- residual activity [7]: 93%
